# From PubChem BioAssay (NCI)
# Values joined by “and” are separate entries in the source; they are usually repeats but may differ in a detail not shown here. Equal values may be shown once. Compounds without any hit were thinned out: in the full panel of roughly 83,000, 20% have a hit.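 Plates (96-well) were seeded with cells, treated with compound at one concentration, and incubated for 48 hours before percent growth was determined.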 Unmarked numbers belong to inactive results. Active and inactive are the calls of the source. The calls were made as follows: active = growth percent below 10; inactive = the rest.
# Legend:
# Experiment in all cases: NCI-60 one-dose screen, 48 h (100 = growth as untreated, 0 = no growth, -100 = all killed)
# MOLT-4 leukemia = conditions: 10 µM unless noted
# SR leukemia = tested on: SR leukemia
# OVCAR-8 ovarian = conditions: 10 µM unless noted
# OVCAR-5 ovarian = tested on: OVCAR-5 ovarian
# OVCAR-4 ovarian = tested on: OVCAR-4 ovarian
# SK-OV-3 ovarian = tested on: SK-OV-3 ovarian
# IGROV1 ovarian = tested on: IGROV1 ovarian
# OVCAR-3 ovarian = tested on: OVCAR-3 ovarian
# HS 578T breast = tested on: HS 578T breast
# NCI/ADR-RES ovarian = tested on: NCI/ADR-RES ovarian
# T-47D breast = conditions: 10 µM unless noted
# BT-549 breast = tested on: BT-549 breast
# MDA-MB-435 melanoma = tested on: MDA-MB-435 melanoma
# SW-620 colon = conditions: 10 µM unless noted
# MCF7 breast = tested on: MCF7 breast
# HCT-116 colon = tested on: HCT-116 colon
# HCC-2998 colon = tested on: HCC-2998 colon
# KM12 colon = tested on: KM12 colon
# RPMI-8226 leukemia = tested on: RPMI-8226 leukemia
smiles,measurement,setting,value
c1ccc2c(c1)sc1ccccc12,growth,MOLT-4 leukemia,104%
same,growth,SR leukemia; 10 µM unless noted,105%
same,growth,OVCAR-8 ovarian,101%
same,growth,OVCAR-5 ovarian; 10 µM unless noted,95.7%
same,growth,OVCAR-4 ovarian; 10 µM unless noted,105%
same,growth,SK-OV-3 ovarian; 10 µM unless noted,104%
same,growth,IGROV1 ovarian; 10 µM unless noted,98.2%
same,growth,OVCAR-3 ovarian; 10 µM unless noted,116%
same,growth,HS 578T breast; 10 µM unless noted,104%
same,growth,NCI/ADR-RES ovarian; 10 µM unless noted,99.4%
same,growth,T-47D breast,112%
same,growth,BT-549 breast; 10 µM unless noted,96.7%
same,growth,MDA-MB-435 melanoma; 10 µM unless noted,92.8%
same,growth,SW-620 colon,106%
same,growth,MCF7 breast; 10 µM unless noted,102%
same,growth,HCT-116 colon; 10 µM unless noted,96.6%
same,growth,HCC-2998 colon; 10 µM unless noted,97.3%
same,growth,KM12 colon; 10 µM unless noted,103%
O=C(O)CCCc1ccc(N(CCCl)CCCl)cc1,growth,SR leukemia; 10 µM,44.8% and 19.5%
same,growth,SR leukemia; 75 µM,5.82% (active)
same,growth,RPMI-8226 leukemia; 10 µM,84.4% and 90.7%
same,growth,RPMI-8226 leukemia; 75 µM,7.4% (active)
same,growth,OVCAR-5 ovarian; 10 µM,97.7% and 81.1%
same,growth,OVCAR-5 ovarian; 75 µM,66.4%
same,growth,OVCAR-4 ovarian; 10 µM,102% and 107%
same,growth,OVCAR-4 ovarian; 75 µM,83.2%
same,growth,SK-OV-3 ovarian; 10 µM,101% and 108%
same,growth,SK-OV-3 ovarian; 75 µM,59.8%
same,growth,IGROV1 ovarian; 10 µM,80.2%
same,growth,IGROV1 ovarian; 75 µM,50.9%
same,growth,OVCAR-3 ovarian; 10 µM,111% and 108%
same,growth,OVCAR-3 ovarian; 75 µM,18.9%
same,growth,HS 578T breast; 10 µM,120% and 113%
same,growth,HS 578T breast; 75 µM,-4.49% (active)
same,growth,NCI/ADR-RES ovarian; 10 µM,96.3% and 89%
same,growth,NCI/ADR-RES ovarian; 75 µM,31%
same,growth,BT-549 breast; 10 µM,86.7% and 96.5%
same,growth,BT-549 breast; 75 µM,11.7%
same,growth,MDA-MB-435 melanoma; 10 µM,102% and 97.9%
same,growth,MDA-MB-435 melanoma; 75 µM,38.8%
same,growth,MCF7 breast; 10 µM,80.9% and 68.4%
same,growth,MCF7 breast; 75 µM,24.9%
same,growth,HCT-116 colon; 10 µM,84.4% and 87%
same,growth,HCT-116 colon; 75 µM,32.1%
same,growth,HCC-2998 colon; 10 µM,85.1% and 87.7%
same,growth,HCC-2998 colon; 75 µM,6.85% (active)
same,growth,KM12 colon; 10 µM,105% and 98%
same,growth,KM12 colon; 75 µM,65.3%
Cc1ccc(C(=O)O[C@H](C(=O)O)[C@H](OC(=O)c2ccc(C)cc2)C(=O)O)cc1,growth,RPMI-8226 leukemia; 10 µM unless noted,106%
same,growth,OVCAR-8 ovarian,98.8%
same,growth,OVCAR-5 ovarian; 10 µM unless noted,114%
same,growth,OVCAR-4 ovarian; 10 µM unless noted,103%
same,growth,SK-OV-3 ovarian; 10 µM unless noted,96.9%
same,growth,IGROV1 ovarian; 10 µM unless noted,103%
same,growth,OVCAR-3 ovarian; 10 µM unless noted,111%
same,growth,HS 578T breast; 10 µM unless noted,128%
same,growth,NCI/ADR-RES ovarian; 10 µM unless noted,99.1%
same,growth,BT-549 breast; 10 µM unless noted,101%
same,growth,SW-620 colon,105%
same,growth,MCF7 breast; 10 µM unless noted,105%
same,growth,HCT-116 colon; 10 µM unless noted,103%
same,growth,KM12 colon; 10 µM unless noted,112%
COc1ccc(C(C#N)C(C)=O)cc1 (stereo unspecified),growth,SR leukemia; 10 µM unless noted,98.8%
same,growth,OVCAR-8 ovarian,95.5%
same,growth,OVCAR-5 ovarian; 10 µM unless noted,95.3%
same,growth,OVCAR-4 ovarian; 10 µM unless noted,131%
same,growth,SK-OV-3 ovarian; 10 µM unless noted,99%
same,growth,IGROV1 ovarian; 10 µM unless noted,114%
same,growth,OVCAR-3 ovarian; 10 µM unless noted,108%
same,growth,NCI/ADR-RES ovarian; 10 µM unless noted,102%
same,growth,T-47D breast,104%
same,growth,BT-549 breast; 10 µM unless noted,100%
same,growth,SW-620 colon,104%
same,growth,MCF7 breast; 10 µM unless noted,102%
same,growth,HCT-116 colon; 10 µM unless noted,105%
same,growth,KM12 colon; 10 µM unless noted,98.5%
O=C1CCCCC1CN1CCCCC1 (stereo unspecified),growth,SR leukemia; 10 µM unless noted,123%
same,growth,OVCAR-8 ovarian,110%
same,growth,OVCAR-5 ovarian; 10 µM unless noted,97.1%
same,growth,OVCAR-4 ovarian; 10 µM unless noted,119%
same,growth,SK-OV-3 ovarian; 10 µM unless noted,97.9%
same,growth,IGROV1 ovarian; 10 µM unless noted,93.9%
same,growth,OVCAR-3 ovarian; 10 µM unless noted,100%
same,growth,HS 578T breast; 10 µM unless noted,107%
same,growth,NCI/ADR-RES ovarian; 10 µM unless noted,101%
same,growth,T-47D breast,83.2%
same,growth,BT-549 breast; 10 µM unless noted,117%
same,growth,MDA-MB-435 melanoma; 10 µM unless noted,109%
same,growth,SW-620 colon,101%
same,growth,MCF7 breast; 10 µM unless noted,90.9%
same,growth,HCT-116 colon; 10 µM unless noted,101%
same,growth,HCC-2998 colon; 10 µM unless noted,97.8%
same,growth,KM12 colon; 10 µM unless noted,98.1%
OCCNC1CCCCC1,growth,SR leukemia; 10 µM unless noted,94.2%
same,growth,RPMI-8226 leukemia; 10 µM unless noted,108%
same,growth,OVCAR-8 ovarian,112%
same,growth,OVCAR-5 ovarian; 10 µM unless noted,98%
same,growth,OVCAR-4 ovarian; 10 µM unless noted,111%
same,growth,SK-OV-3 ovarian; 10 µM unless noted,105%
same,growth,IGROV1 ovarian; 10 µM unless noted,111%
same,growth,OVCAR-3 ovarian; 10 µM unless noted,112%
same,growth,HS 578T breast; 10 µM unless noted,108%
same,growth,NCI/ADR-RES ovarian; 10 µM unless noted,115%
same,growth,T-47D breast,98.4%
same,growth,BT-549 breast; 10 µM unless noted,113%
same,growth,SW-620 colon,108%
same,growth,MCF7 breast; 10 µM unless noted,101%
same,growth,HCT-116 colon; 10 µM unless noted,94.3%
same,growth,KM12 colon; 10 µM unless noted,107%
COC12CC3C4=CCOC5CC(=O)N6c7ccccc7C1(CCN2C4)C6C53 (stereo unspecified),growth,RPMI-8226 leukemia; 10 µM unless noted,104%
same,growth,OVCAR-8 ovarian,91.8%
same,growth,OVCAR-5 ovarian; 10 µM unless noted,121%
same,growth,OVCAR-4 ovarian; 10 µM unless noted,97.5%
same,growth,SK-OV-3 ovarian; 10 µM unless noted,107%
same,growth,IGROV1 ovarian; 10 µM unless noted,108%
same,growth,OVCAR-3 ovarian; 10 µM unless noted,117%
same,growth,HS 578T breast; 10 µM unless noted,117%
same,growth,NCI/ADR-RES ovarian; 10 µM unless noted,111%
same,growth,T-47D breast,103%
same,growth,BT-549 breast; 10 µM unless noted,96.3%
same,growth,MDA-MB-435 melanoma; 10 µM unless noted,114%
same,growth,SW-620 colon,107%
same,growth,MCF7 breast; 10 µM unless noted,95.2%
same,growth,HCT-116 colon; 10 µM unless noted,108%
same,growth,HCC-2998 colon; 10 µM unless noted,96%
same,growth,KM12 colon; 10 µM unless noted,105%
CC/C(Cc1ccccc1)=C(\c1ccc(OCCN2CCCC2)cc1)c1ccc(OC(=O)NCc2ccccc2)cc1,growth,SR leukemia; 10 µM unless noted,-28.2% (active)
same,growth,OVCAR-8 ovarian,62.2%
same,growth,OVCAR-5 ovarian; 10 µM unless noted,75.9%
same,growth,OVCAR-4 ovarian; 10 µM unless noted,59.9%
same,growth,SK-OV-3 ovarian; 10 µM unless noted,91.9%
same,growth,IGROV1 ovarian; 10 µM unless noted,40%
same,growth,OVCAR-3 ovarian; 10 µM unless noted,78.4%
same,growth,HS 578T breast; 10 µM unless noted,69.5%
same,growth,NCI/ADR-RES ovarian; 10 µM unless noted,88.1%
same,growth,BT-549 breast; 10 µM unless noted,77.9%
same,growth,MDA-MB-435 melanoma; 10 µM unless noted,53.6%
same,growth,SW-620 colon,-44.1% (active)
same,growth,MCF7 breast; 10 µM unless noted,-11.1% (active)
same,growth,HCT-116 colon; 10 µM unless noted,-34.2% (active)
same,growth,KM12 colon; 10 µM unless noted,45.7%
